# Screening results (PubChem)
# ERK AVP inh = vasopressin-driven ERK pathway inhibition; actives 0.99% (n = 72,000); HEK293-V1b, vasopressin-stimulated pERK AlphaScreen; Potency, µM (series often up to 57.5 µM), for the others: at the highest dose activity, negative = inhibition, most hits filed as inhibitors; AID 995; further: on the % scale 0 is the no-effect control and ±100 the full control effect; nearly all actives have a fitted effect of over 55% in size
#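 Overnight-seeded V1b-HEK293 cells in 1% FBS got compound, then vasopressin (25 nM final, 5 min, 37C), then lysis buffer. AlphaScreen detection of phospho-ERK; activity normalized to basal and full-stimulation controls.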
# Casp7 inh = blocks human caspase-7 allosterically or competitively; P55210; recombinant caspase-7, Ac-DEVD-AFC fluorescence rate; Potency, µM (series often up to 57.5 µM), without a hit: top-dose activity change, negative = inhibition, actives largely listed as inhibitors; actives 0.02% (n = 75,000); active means well fitted inhibition curve with a large enough effect in the main read-out, with a control signal flat, not every such curve was filed as active; inconclusive means small, poorly fitted or top-dose-only effect, or a change in a side signal; further: % of control where 0% means no effect
# Target sequence (P55210 24-198 limits assumed): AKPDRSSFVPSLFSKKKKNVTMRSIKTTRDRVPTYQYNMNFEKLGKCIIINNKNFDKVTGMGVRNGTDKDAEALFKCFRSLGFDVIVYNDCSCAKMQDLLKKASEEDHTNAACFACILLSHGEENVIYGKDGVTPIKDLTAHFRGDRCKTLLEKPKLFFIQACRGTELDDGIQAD
# Target sequence (P55210 207-303 limits assumed): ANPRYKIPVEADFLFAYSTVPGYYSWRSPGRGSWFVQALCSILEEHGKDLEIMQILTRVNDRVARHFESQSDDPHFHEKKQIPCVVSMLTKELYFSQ
# 15-hLO inh = blocks human 15-lipoxygenase activity | AID 887 | P16050 | purified 15hLO-1, xylenol orange hydroperoxide absorbance | actives 1.4% (n = 74,000) | Potency, µM (highest dose often 57.1 µM), for the others: top-dose activity change, negative = inhibition, actives largely listed as inhibitors; further: on the % scale 0 is the no-effect control and ±100 the full control effect; nearly all actives have a fitted effect of over 55% in size
#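 Quantitative HTS in 25 mM Hepes pH 7.5 containing 0.01% Triton X-100: human 15hLO-1 at 40 nM, arachidonic acid at 50 uM, 6 min turnover. Product quantified via ferrous oxidation/xylenol orange, 573:405 nm absorbance ratio.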
# Tau filament bind = binders of human tau filaments; P10636; recombinant tau filaments, thioflavin S fluorescence, 15 h; filaments grown with octadecylsulfate alongside compound; Potency, µM (highest dose often 57.1 µM), for inactives: top-dose activity change, negative = inhibition; actives 2% (n = 71,000); AID 596;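 further: on the % scale 0 is the no-effect control and ±100 the full control effect; actives lower thioflavin S fluorescence by blocking filaments or displacing dye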
#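 Tau 2 uM in ThS buffer dispensed; compound added; 60 uM ODS added (finals 1 uM tau, 30 uM ODS); 15 h 37 C; fluor ex450/em510.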
# Casp1 inh = allosteric or competitive inhibitors of human caspase-1. P29466. Caspase-1 enzyme, Ac-WEHD-AFC fluorogenic rate. Potency, µM (highest dose often 57.5 µM), for inactives: at the highest dose activity change, negative = inhibition, most hits filed as inhibitors. actives 0.03% (n = 75,000). AID 900;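 further: plate controls were vehicle for no effect and no substrate for full effect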
# Target sequence (P29466 120-297 limits assumed): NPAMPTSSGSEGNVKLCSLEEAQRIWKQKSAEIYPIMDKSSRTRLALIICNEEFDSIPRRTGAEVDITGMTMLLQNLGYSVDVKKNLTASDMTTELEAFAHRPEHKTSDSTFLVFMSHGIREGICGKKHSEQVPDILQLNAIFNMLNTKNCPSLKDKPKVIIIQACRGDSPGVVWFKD
# Target sequence (P29466 317-404 limits assumed): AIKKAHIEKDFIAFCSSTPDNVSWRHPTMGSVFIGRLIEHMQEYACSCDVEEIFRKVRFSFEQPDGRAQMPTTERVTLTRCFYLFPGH
# Numbers without * were called inactive; ? = inconclusive; . = no result given; ! = a repeat was not active; [ ] = another dose, or the depositor's remark. A selection: hits, their analogues and other compounds. The true share with any hit is near 3.9%. Unless noted, the call rests on the fitted dose curve; in most records, active means well fitted curve in the direction sought with a large enough effect; inconclusive means small, poorly fitted or top-dose-only effect, or another doubt; inactive means no such curve, though single readings can be large; an effect the other way counts as inactive or inconclusive. Potency means the concentration at half of the fitted maximal effect.
SMILES,ERK AVP inh,Casp7 inh,15-hLO inh,Tau filament bind,Casp1 inh
C=CCC1(C)OC=Cc2nc3cc(Cl)c(Cl)cc3nc21 (configuration not stated),16%[11.5 µM],-5%[11.5 µM],-13%[11.4 µM],.,-3%[11.5 µM]
Cc1cc(NC(=O)c2cc(-c3ccncc3)nc3c(C)cccc23)no1,-17%,-6%,6%,3.2µM*,1%
Cn1ccc2cc3c(cc21)CCN3C(=O)Nc1cccnc1,?,2%,-13%[25.6 µM],32µM*,0%
COC(=O)[C@@H]1C[C@H]1[C@@H](N)c1ccccc1,?,-1%,.,-10%,3%
Cc1ccc(SCCNC(=O)CN2C(=O)c3ccccc3S2(=O)=O)cc1,7.9µM*,0%,-8%,?,-2%
c1ccc2c(c1)CCN(c1nc3ccccc3n3cnnc13)C2,-15%,20µM*,-25%,246%,-23%
COc1ccc(CCNc2cc(=O)[nH]c(N)n2)cc1,-27%,-5%,-10%,16µM*,-3%
Nc1c2c(nc3ccccc13)CCCC2,9%,0%,13µM*!,44%,-6%
CCN(CC)S(=O)(=O)c1cccc(-c2nnc(SCC(=O)NCCC3=CCCCC3)n2N)c1,40µM*,-1%,-11%,-10%,-1%
O=C(Nc1ccc2c(c1)OCO2)c1cnn2c(C(F)(F)F)cc(-c3ccco3)nc12,-19%,-1%,3%,0.5µM*,0%
CN(C)CCN(c1ccccn1)c1ccccn1,5%[11.5 µM],-2%[11.5 µM],6%[11.4 µM],6%[11.4 µM],1%[11.5 µM]
Cc1ccc(Nc2ncc3c(n2)CC(c2ccco2)CC3=O)c(C)c1 (configuration not stated),?,-15%,20µM*,?,-3%
Cc1ccc(-c2cc(-c3ccccc3)c(C#N)c(N)n2)o1,27%,?,?,3.2µM*,.
C1CCCC1,17%,1%,2%,-1%,-4%
CCC(=O)Nc1cc(OC)c(NC(=O)c2ccccc2)cc1OC,?,0%,-2%,13µM*,-2%
CCCCCCCC/C=C\CCCCCCCC(=O)N(CCO)CCO,-7%,-17%,1.3µM*,78%,-13%
O=c1[nH]c2ccc(Cl)cc2c(-c2ccccc2)c1CN1CCOCC1,-3%,-2%,?,13µM*,-3%
CCNc1sc(C(=O)c2cccs2)c(N)c1-c1nc2ccccc2s1,?,?,?,13µM*,-9%
CCNc1ncc2nc(CCc3ccccc3)c(=O)n(Cc3cccc(OC)c3)c2n1,10%,-18%,-23%,1%,-13%
CC(=O)N1CCN(c2ccc(NCc3ccc4c(c3)OCO4)cc2)CC1,-18%,0%,?,?,2%
CN(C)c1nc(-c2ccoc2)nc2ccccc12,-10%,-3%,?,16µM*,-3%
CCOc1cccc(C(=O)c2ccc(O)c(O)c2O)c1,-18%,-13%,13µM*,.,-2%
O=C1NCCCC2c3cc(O)c4ccccc4c3OC12N1CCCCC1 (configuration not stated),-24%,?,?,?,32µM*
O=C(c1cnn2c(C(F)(F)F)cc(-c3ccccc3)nc12)N1CCOCC1,-3%,-7%,-2%,-6%,-3%
Cc1c(N=C/C=C2\N(C)c3ccccc3C2(C)C)c(=O)n(-c2ccccc2)n1C,-36%,-11%,-21%,1µM*,-13%
SMILES,ERK AVP inh,Casp7 inh,15-hLO inh,Tau filament bind,Casp1 inh
Cn1cccc1Cc1nnc(SCC(=O)Nc2ccc3c(c2)OCO3)n1CCc1ccccc1,16µM*,-5%,?,-6%,1%
COc1cc2ccc(=O)oc2cc1O,4%,?,1%[25.6 µM],154%,.
c1ccc(-c2ccc(N3CC4(CCNCC4)C3)cc2)cc1,?,-2%,-27%,13µM*,-4%
Oc1ccc2c(c1)oc1cc(O)ccc12,-11%,-2%,13µM*,-19%,1%
CC(C)(C)c1ccc(S(=O)(=O)N2CCN(CCC#N)CC2)cc1,27%,-1%,1%,5%,5%
O=c1c(-c2ccc(Cl)cc2)nc2cnc(N3CCNCC3)nc2n1Cc1cccs1,?,?,?,3.2µM*,.
CCC(C)c1ccc(O)c(N)c1 (configuration not stated),-17%,0%,13µM*,?,0%
Clc1ccc2nc(-c3ccccc3)[nH]c2c1,25µM*,2%,-18%[25.6 µM],.,1%
Cc1cc2cc(CN3C(=O)c4ccccc4C3=O)ccc2n1C,37%,-1%,?,20µM*,-3%
Cc1ccc(S(=O)(=O)/C=C\C#N)cc1,20µM*,3%,-3%[25.6 µM],35%,-1%
CCCCn1c(SCC(=O)OC)nc2c1c(=O)n(C)c(=O)n2C,16µM*,0%,4%,-9%,0%
CCOC(=O)N1CCN(C(=O)c2ccc3c(=O)n(Cc4ccc(OC)cc4)c(=S)[nH]c3c2)CC1,32µM*,-15%,-20%,277%,-1%
CC(C)(CO[C@H]1C[C@H]2CC[C@@]1(C)C2(C)C)[N+](=O)[O-],8%[11.5 µM],0%[11.5 µM],5%[11.4 µM],-8%[11.4 µM],-4%[11.5 µM]
c1ccc2c(NCCN3CCOCC3)nc(-c3ccoc3)nc2c1,?,-6%,2%,-12%,-3%
COC(=O)c1ccc(NC(=O)N2CCOCC2)cc1,-9%,0%,-7%,-5%,-1%
O[C@@H](c1ccccc1)C1CCN(CCc2ccccc2)CC1,-2%,1%,-20%[25.6 µM],15%,-1%
Cc1ccc(-c2cc(C(=O)NC3=NCCS3)c3cc(Br)ccc3n2)o1,-27%,-7%,13µM*,13µM*,-4%
CC(=O)O[C@H]1CC[C@@]2(C)C(=CC[C@@H]3[C@@H]4CC[C@H](c5cc(C(F)(F)F)n(C(C)=O)n5)[C@]4(C)CC[C@@H]32)C1,11%[11.5 µM],-1%[11.5 µM],-2%[11.4 µM],29%[11.4 µM],3%[11.5 µM]
CC1(C(=O)Nc2nccs2)Cc2ccccc2C(=O)O1 (configuration not stated),25µM*,-6%,?,13µM*,-4%
Cc1ccc(C)n1-c1ccc(N2CCOCC2)cc1,?,-2%,2.5µM*,25µM*,-8%
CCCCOCCOCCSC#N,2%,0%,-2%,-11%,1%
COc1ccccc1N1CCN(S(=O)(=O)c2ccc3c4c(cccc24)C(=O)N3)CC1,0%,-8%,?,-30%,-14%
O=C(NCCCCN1CCCC1)c1ccc(Cc2nc3ccccc3[nH]2)cc1,.,0%,4%,.,-1%
